Several values for one entry are separate records, joined by “and”; a condition that tells them apart may be missing. Equal values may be shown once. Records with an inconclusive call do not appear. Activity calls are given as the source filed them. Calls come from the whole dose curve; as a rule, active = well fitted curve in the direction sought with a large enough effect; inconclusive = small, poorly fitted or top-dose-only effect, or another doubt; inactive = no such curve, though single readings can be large; an effect the other way counts as inactive or inconclusive.
Key:
[1] = qHTS of pediatric cancer cell lines to identify multiple opportunities for drug repurposing: Confirmatory screen for BT-37 cells (AID 1347117); note: potency is the fitted concentration of half-maximal effect;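 note: viability measured after 48 h of compound exposure; nearly all actives have a fitted effect of over 55% in size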;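 for activity change, negative = cytotoxic: plate controls were DMSO for no effect and bortezomib for full effect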
Method in brief: (§1)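 Viability after 48 h compound treatment at 37C, 500-1,000 cells/well, read as ATP luminescence with CellTiter-Glo. Primary screens used 11-point (MIPE, 0.78 nM-46 µM) or 8-point (NPC, 0.59 nM-46 µM) final concentrations; follow-up screens used 11-point dilutions.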

[2] = qHTS of pediatric cancer cell lines to identify multiple opportunities for drug repurposing: Confirmatory screen for TC32 cells (AID 1347118);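 note: cells exposed to compound for 48 h before the read; nearly all actives have a fitted effect of over 65% in size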; note: potency is the fitted concentration of half-maximal effect; for activity change, negative = cytotoxicity: % is set by controls: 0 for no effect and ±100 for the full control effect
Method in brief: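 qHTS, TC32, 48 h drug treatment, CellTiter-Glo luminescence as a proxy for metabolically active cells; primary top concentration 46 µM (MIPE 11-pt, NPC 8-pt); confirmatory 11-pt.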

[3] = qHTS of pediatric cancer cell lines to identify multiple opportunities for drug repurposing: Confirmatory screen for MG 63 (6-TG R) cells (AID 1347119); note: nearly all actives have a fitted effect of over 55% in size; note: potency is the fitted concentration of half-maximal effect;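 for activity change, negative = cytotoxicity: plate controls were DMSO neutral control for no effect and bortezomib for full effect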
Method in brief: as §1

[4] = qHTS of pediatric cancer cell lines to identify multiple opportunities for drug repurposing: Confirmatory screen for control Hh wild type fibroblast cells (AID 1347121); note: nearly all actives have a fitted effect of over 70% in size; note: potency is the fitted concentration of half-maximal effect;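 for activity, negative = cytotoxic: plate controls were DMSO for no effect and bortezomib for full effect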
Method in brief: as §1

[5] = qHTS of pediatric cancer cell lines to identify multiple opportunities for drug repurposing: Confirmatory screen for U-2 OS cells (AID 1347122); note: nearly all actives have a fitted effect of over 65% in size; note: potency is the fitted concentration of half-maximal effect;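 for activity change, negative = cytotoxicity: plate controls were DMSO for no effect and bortezomib for full effect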
Method in brief: as §1

[6] = qHTS of pediatric cancer cell lines to identify multiple opportunities for drug repurposing: Confirmatory screen for RD cells (AID 1347124);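 note: cells exposed to compound for 48 h before viability readout; nearly all actives have a fitted effect of over 65% in size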; note: potency is the fitted concentration of half-maximal effect; for activity change, negative = cytotoxic: % is set by controls: 0 for no effect and ±100 for the full control effect
Method in brief: as §1

[7] = qHTS of pediatric cancer cell lines to identify multiple opportunities for drug repurposing: Confirmatory screen for Rh18 cells (AID 1347125); note: nearly all actives have a fitted effect of over 55% in size; note: potency is the fitted concentration of half-maximal effect; for activity change, negative = cytotoxic: % is set by controls: 0 for no effect and ±100 for the full control effect
Method in brief: as §1

[8] = qHTS of pediatric cancer cell lines to identify multiple opportunities for drug repurposing: Confirmatory screen for Rh30 cells (AID 1347126); note: nearly all actives have a fitted effect of over 55% in size; note: potency is the fitted concentration of half-maximal effect; for activity change, negative = cytotoxic: % is set by controls: 0 for no effect and ±100 for the full control effect
Method in brief: as §1

[9] = qHTS of pediatric cancer cell lines to identify multiple opportunities for drug repurposing: Confirmatory screen for Saos-2 cells (AID 1347127); note: nearly all actives have a fitted effect of over 60% in size; note: potency is the fitted concentration of half-maximal effect;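 for activity change, negative = cytotoxic: plate controls were DMSO for no effect and bortezomib for full effect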
Method in brief: as §1

[10] = qHTS of pediatric cancer cell lines to identify multiple opportunities for drug repurposing: Confirmatory screen for OHS-50 cells (AID 1347128); note: potency is the fitted concentration of half-maximal effect
Method in brief: as §1

[11] = qHTS of pediatric cancer cell lines to identify multiple opportunities for drug repurposing: Confirmatory screen for SK-N-SH cells (AID 1347129);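 note: cells exposed to compound for 48 h before viability read; nearly all actives have a fitted effect of over 60% in size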; note: potency is the fitted concentration of half-maximal effect;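 for activity change, negative = cytotoxic: plate controls were DMSO for no effect and bortezomib control for full effect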
Method in brief: as §1

[12] = system: Zika virus NS2B-NS3 protease; experiment: Primary screen GU AMC qHTS for Zika virus inhibitors (AID 1347154); note: nearly all actives have a fitted effect of over 70% in size; note: potency is the fitted concentration of half-maximal effect;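 for activity change, negative = inhibition: 0% = no-inhibitor control and -100% = no-enzyme control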
Method in brief: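 Unlinked Zika NS2B hydrophilic domain–NS3 protease complex at 25 nM in 10 mM Tris-HCl pH 8.0, 0.01% Tween 20, with an AMC peptide substrate. Fluorescence change (340/450 nm) over 15 min at room temperature, normalized to controls, fitted to 4-parameter Hill.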

Furin (Homo sapiens) = Furin (Homo sapiens) (UniProt P09958); experiment: Furin counterscreen qHTS for Zika virus inhibitors (AID 1347149); note: nearly all actives have a fitted effect of over 70% in size; note: potency is the fitted concentration of half-maximal effect;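 for activity change, negative = inhibition: purified recombinant full-length human furin enzyme at 5 nM; fluorescence gain from furin cutting a BOC-RVRR-AMC peptide substrate over 15 min; top concentration of the series differs between compounds; plate controls were no-inhibitor control for no effect and no-enzyme control for full effect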
Method in brief: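 Fluorogenic cleavage of BOC-RVRR-AMC (2 microM final, Km ~15 µM) was monitored (ex 340, em 450 nm) at 37C after 15 min RT preincubation of 5 nM furin with compounds in HEPES pH 7.0 buffer with CaCl2 and Triton X-100. Percent inhibition was fitted to a 4-parameter Hill curve.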

[13] = system: Zika virus NS2B-NS3 protease (linked construct); experiment: Confirmatory screen NINDS AMC qHTS for Zika virus inhibitors (AID 1347152); details: Purified linked NS2B-NS3, AMC substrate fluorescence; note: potency is the fitted concentration of half-maximal effect; nearly all actives have a fitted effect of over 70% in size
Method in brief: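 Linked NS2B-NS3 1 nM, Tris pH 8.0/0.01% Tween 20; cpd 15 min RT dark; + Nle-KRR-AMC 10 µM (Km 18.3 µM); read 0 and 15 min, 340/450 nm; %inh vs controls, 4-param Hill.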

[14] = system: Zika virus NS2B-NS3 protease (unlinked complex); experiment: Confirmatory screen GU AMC qHTS for Zika virus inhibitors (AID 1347153); details: Recombinant NS2B-NS3 protease, AMC substrate fluorescence
Method in brief: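 Fluorescence change (ex 340/em 450 nm) over 15 min, ~20% substrate conversion, normalized to no-inhibitor and no-enzyme controls, then Hill-fitted. Unlinked protease at 25 nM; AMC peptide 10 µM.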

[15] = ZIKV-mCherry secondary qHTS for Zika virus inhibitors (AID 1347158); note: top concentration of the series differs between compounds
Method in brief: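 Vero cells (5,000/well) were given compound, then infected with ZIKV-mCherry at MOI 1 for 48–72 h at 37 °C. After PFA fixation and Hoechst staining, imaging gave percent mCherry-positive cells. The positivity threshold was RFU above 450, 3 SD over negative controls.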

[16] = target: N-terminal Xaa-Pro-Lys N-methyltransferase 1 (Homo sapiens) (UniProt Q9BV86); experiment: qHTS Assay for Inhibitors of N-terminal methyltransferase 1 (NTMT1): LOPAC validation of the NTMT1 SAHH-coupled ThioGlo3 Assay (AID 1347143)
Method in brief: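 Recombinant human NTMT1 (125nM) was pre-incubated 1 min at room temperature with compounds over a concentration range, then a mix of 100uM SAM, 10uM SAHH and 15uM ThioGlo3 (concentrations in added reagent) was added. ThioGlo3 fluorescence (ex 340/em 450nm) after 30 min was normalized to the initial reading.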

[17] = system: Zika virus NS2B-NS3 protease (unlinked); experiment: Optimization of GU AMC qHTS for Zika virus inhibitors: Unlinked NS2B-NS3 protease assay (AID 1347151);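 note: series mostly up to about 52 µM; 0% = no-inhibitor control and -100% = no-enzyme control; nearly all actives have a fitted effect of over 80% in size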
Method in brief: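 Fluorescence read-out (340 nm ex / 450 nm em) of AMC peptide cleavage, taken immediately and after 15 min at room temperature (~20% conversion). Enzyme was the unlinked NS2B–NS3 complex at 25 nM in Tris pH 8.0 buffer.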

Sequence of Furin (Homo sapiens) (P09958 whole entry, looked up): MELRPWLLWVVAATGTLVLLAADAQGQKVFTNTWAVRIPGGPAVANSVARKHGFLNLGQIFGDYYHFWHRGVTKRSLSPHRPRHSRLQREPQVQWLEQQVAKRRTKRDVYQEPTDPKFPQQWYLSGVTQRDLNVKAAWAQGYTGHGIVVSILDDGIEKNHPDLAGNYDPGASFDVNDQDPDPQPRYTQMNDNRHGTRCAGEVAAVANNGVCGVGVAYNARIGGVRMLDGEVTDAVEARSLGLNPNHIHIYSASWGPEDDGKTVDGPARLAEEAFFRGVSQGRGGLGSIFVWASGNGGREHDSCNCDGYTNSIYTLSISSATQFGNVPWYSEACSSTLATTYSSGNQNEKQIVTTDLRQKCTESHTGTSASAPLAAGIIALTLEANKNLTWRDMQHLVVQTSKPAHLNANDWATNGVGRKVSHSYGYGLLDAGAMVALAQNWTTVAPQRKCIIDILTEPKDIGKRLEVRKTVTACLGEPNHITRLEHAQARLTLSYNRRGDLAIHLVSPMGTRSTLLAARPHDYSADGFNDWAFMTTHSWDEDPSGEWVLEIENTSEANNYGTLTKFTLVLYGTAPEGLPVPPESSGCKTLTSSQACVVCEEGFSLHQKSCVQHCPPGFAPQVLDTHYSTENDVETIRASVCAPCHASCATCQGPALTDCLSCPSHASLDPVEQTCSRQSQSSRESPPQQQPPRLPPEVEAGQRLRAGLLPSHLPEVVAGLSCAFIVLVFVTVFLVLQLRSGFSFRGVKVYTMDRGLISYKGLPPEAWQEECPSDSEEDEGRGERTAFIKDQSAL
Sequence of N-terminal Xaa-Pro-Lys N-methyltransferase 1 (Homo sapiens) (Q9BV86 whole entry, looked up): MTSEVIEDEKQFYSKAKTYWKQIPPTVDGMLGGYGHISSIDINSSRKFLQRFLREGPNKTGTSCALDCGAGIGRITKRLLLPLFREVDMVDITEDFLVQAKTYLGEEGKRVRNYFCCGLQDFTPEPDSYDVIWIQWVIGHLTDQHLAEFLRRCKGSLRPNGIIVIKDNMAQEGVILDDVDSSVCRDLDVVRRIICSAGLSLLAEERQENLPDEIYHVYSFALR

CCN[C@@H]1C[C@H](N)[C@@H](OC2OC(CN)=CCC2N)[C@H](O)[C@H]1O[C@H]1OC[C@](C)(O)[C@H](NC)[C@H]1O (stereo not given in full)
inactive: activity change, negative = cytotoxic [1] 4.53% [at 0.556 µM] | Potency [2] | activity change, negative = cytotoxicity [3] -17.7% [at 0.556 µM] | activity, negative = cytotoxic [4] 8.41% [at 0.556 µM] | outcome [5] inactive [at 0.556 µM] | activity change, negative = cytotoxic [6] 11.8% [at 0.556 µM] | activity change, negative = cytotoxic [7] 4.31% [at 0.556 µM] | activity change, negative = cytotoxic [8] 25.4% [at 0.556 µM] | activity change, negative = cytotoxic [9] 11.1% [at 0.556 µM] | activity change, negative = cytotoxic [10] 3.87% [at 0.556 µM] | activity change, negative = cytotoxic [11] 6.98% [at 0.558 µM] | activity change, negative = inhibition [12] -3.5% [at 0.59 µM]

CC1(COc2ccc(CC3SC(=O)NC3=O)cc2)CCCCC1 (stereo not given)
active: Potency [13] 19.2 µM | Potency [14] 21.5 µM
inactive: Potency (Furin (Homo sapiens)) | activity change, negative = inhibition [12] 6.2% [at 6.83 µM] | outcome [15]

C=C[C@@]1(C)CC(=O)[C@]2(O)[C@@]3(C)[C@@H](O)CCC(C)(C)[C@@H]3[C@H](O)[C@H](OC(C)=O)[C@@]2(C)O1
inactive: Potency [4] | Potency [5] | Potency [11] | Potency [12]

CC1CCc2c(N3CCC(O)CC3)c(F)cc3c(=O)c(C(=O)O)cn1c23 (stereo not given)
inactive: Potency [4] | Potency [5] | Potency [6] | Potency [8] | Potency [11]

C#C[C@]1(O)CC[C@H]2[C@@H]3CCC4=CC(=O)CC[C@@H]4[C@H]3CC[C@@]21CC
inactive: Potency [12]

CCCCCCCCCCCCOCCOCCOCCOCCOCCOCCOCCOCCOCCO
active: Potency [5] 14.7 µM
inactive: Potency [1] | Potency [6] | Potency [7] | Potency [8] | Potency [9] | Potency [10] | Potency [11] | Potency [12]

CCc1oc2ccccc2c1C(=O)c1cc(I)c(O)c(I)c1
active: Potency [12] 28.7 µM

CN=C(N)NCCC[C@H](N)C(=O)O
inactive: outcome [16] | outcome [17] | Potency [12]

O=[N+]([O-])c1ccc(/C=N\O)o1
active: Potency [2] 3.29 µM | Potency [5] 4.14 µM | Potency [6] 0.414 µM | Potency [8] 1.17 µM
inactive: Potency [1] | Potency [4] | Potency [7] | Potency [10] | Potency [11] | Potency [12]

C[C@@]12C(=O)OC(=O)[C@]1(C)C1CCC2O1
inactive: Potency [11] | Potency [12]
active: Potency [1] 2.08 µM | Potency [2] 3.29 µM | Potency [3] 2.08 µM | Potency [5] 2.93 µM | Potency [6] 6.57 µM | Potency [7] 3.29 µM | Potency [8] 3.69 µM | Potency [9] 2.93 µM | Potency [10] 4.65 µM

CC(=O)Nc1ccc(CC(=O)O)cc1
inactive: Potency [12]

O[C@@H](c1cc(C(F)(F)F)nc2c(C(F)(F)F)cccc12)[C@H]1CCCCN1
inactive: Potency (Furin (Homo sapiens)) | outcome [17] | Potency [12]

C[C@H]1O[C@@H](O[C@H]2CC[C@@]3(C)[C@H](CC[C@@H]4[C@@H]3C[C@@H](O)[C@]3(C)[C@@H](C5=CC(=O)OC5)CC[C@]43O)C2)C[C@H](O)[C@@H]1O[C@H]1C[C@H](O)[C@H](O[C@H]2C[C@H](O)[C@H](O[C@@H]3O[C@H](CO)[C@@H](O)[C@H](O)[C@H]3O)[C@@H](C)O2)[C@@H](C)O1
inactive: Potency (Furin (Homo sapiens)) | outcome [17] | Potency [12]
active: Potency [1] 0.185 µM | Potency [2] 0.233 µM | Potency [3] 0.293 µM | Potency [5] 0.293 µM | Potency [8] 0.414 µM | Potency [9] 0.928 µM | Potency [10] 0.293 µM | Potency [11] 0.332 µM

CCc1oc2ccccc2c1C(=O)c1cc(Br)c(O)c(Br)c1
active: Potency (Furin (Homo sapiens)) 24.1 µM | Potency [13] 9.61 µM | Potency [14] 17.1 µM | Potency [12] 10.6 µM

CC(CNC1CCCCC1)OC(=O)c1ccccc1 (stereo not given)
inactive: Potency [12]

C[N+]12CCC(CC1)C(OC(=O)C(O)(c1ccccc1)c1ccccc1)C2 (stereo not given)
inactive: Potency [12]

C=C1c2cccc(O)c2C(O)=C2C(=O)[C@]3(O)C(O)=C(C(N)=O)C(=O)[C@@H](N(C)C)[C@@H]3[C@@H](O)[C@H]12
active: Potency (Furin (Homo sapiens)) 8.55 µM | Potency [14] 19.2 µM | Potency [12] 3.98 µM and 2.99 µM
inactive: outcome [15]

COc1ccc(C(=O)c2ccccc2)c(O)c1
inactive: Potency [1] | Potency [3] | Potency [4] | Potency [6] | Potency [7] | Potency [8] | Potency [9] | Potency [10] | Potency [11] | Potency [12]

CN(C)C(=O)Nc1ccc(Cl)c(Cl)c1
inactive: Potency [6] | Potency [11] | Potency [12]

CCN1/C(=C/C=C/c2sc3ccccc3[n+]2CC)Sc2ccccc21
inactive: Potency [8] | Potency [12]
active: Potency [1] 0.827 µM | Potency [2] 1.04 µM | Potency [3] 0.465 µM | Potency [4] 0.465 µM | Potency [5] 0.811 µM | Potency [7] 5.22 µM | Potency [9] 4.14 µM | Potency [10] 5.85 µM | Potency [11] 2.29 µM

Source: PubChem BioAssay (NCATS)
